The structures appear in SMILES notation. Where “and” joins values, the source holds several entries; their conditions need not be identical. Equal values may be shown once. More than one record can exist for a structure, and the calls need not agree. Calls of active or inactive are those of the source. The calls were made as follows: active = hit-call score of the fitted dose curve at least 0.9, where 1 is the maximum; inactive = score below 0.9.

Read-out in the experiment: Human Leukocyte Antigen - DR isotype (HLADR), HLA-DRA (gene 3122)
As to the kind of experiment: BSK_3C_HLADR: BioMAP Diversity Plus: 3C Assay for Human Leukocyte Antigen - DR isotype (HLADR) Biomarker Activity (AID 2283019). The settings on record: primary human endothelial cells (HUVEC); actives raise or lower the signal. The procedure:
BSK_3C is a cell-based, multiplexed-readout assay that uses umbilical vein endothelium, a human vascular primary cell, with measurements taken at 24 hours after chemical dosing in a 96-well plate.BSK_3C_HLADR is an assay component measured in the BSK_3C assay. It measures HLA-DR antibody related to regulation of gene expression using ELISA technology.Data from the assay component BSK_3C_HLADR was analyzed into 1 assay endpoint. This assay endpoint, BSK_3C_HLADR, was analyzed with bidirectional fitting relative to DMSO as the negative control and baseline of activity. Using a type of binding reporter, gain or loss-of-signal activity can be used to understand changes in the signaling as they relate to the gene HLA-DRA. Furthermore, this assay endpoint can be referred to as a primary readout, because this assay has produced multiple assay endpoints where this one serves a signaling function. To generalize the intended target to other relatable targets, this assay endpoint is annotated to the cell adhesion molecules intended target family, where the subfamily is MHC Class II.
The levels of cell surface (or secreted, indicated by the prefix "s") biomarker endpoints were measured by ELISA. Overt cytotoxicity to cells in confluent adherent cultures (all systems other than the BT system) was assessed by measuring total protein levels using sulforhodamine B (SRB) staining in parallel cultures at the time of biomarker measurements, indicated as SRB endpoints. For proliferation assays for adherent cell types, individual cell types are cultured at sub-confluence and relative cell numbers quantified by SRB staining at time points optimized for each system (48 h: 3C and CASM3C systems; 72 h: BT and HDF3CGF systems; 96 h: SAg system). SRB was performed by staining cells with 0.1% SRB after fixation with 10% TCA and reading wells at 560 nm.Viability and proliferation of PBMC (T cells) was quantified by Alamar Blue reduction for the SAg and BT systems. For PBMC viability (referred to as PBMC Cytotoxicity within the assay endpoint names), cells were plated (75,000/well in a 96-well plate) and then chemical samples added for 1 h before addition of activators, SEB and TSST-1 (20 ng/mL final concentration each). Cells were incubated for 90 h. Then, Alamar Blue (20 uL/well) (Invitrogen, Cat DAL1100) was added for 6 h, and the plates were read with a fluorescence microplate reader at 546/580 nm (excitation/emission). For PBMC proliferation, cells were plated and activated as above but incubated for only 16 h prior to addition of Alamar Blue. Plates were read after 6 h.
As to `CCCCCCCCCC/C=C/C1CC(=O)OC1=O` (stereo not drawn), the result was inactive.

`Cc1cc(-n2nc3ccc(Cl)cc3n2)c(O)c(C(C)(C)C)c1`: the outcome was inactive.

For the compound `COC(=O)/C=C\C(=O)OC`, the outcome was inactive.

As for `CCC(C)=NO`, the outcome was inactive.

Take `C1CN(CCOCCN2CCOCC2)CCO1`: the outcome was inactive.

`CC(C)CC(=O)CC(C)CC(C)C` (stereo not drawn): the concentration at half-maximal activity (AC50) – broadly, the concentration giving half of the maximal activity seen – is 35.3 µM (active).

For `CCC[Si](OC(C)=O)(OC(C)=O)OC(C)=O`, the result was inactive.

Consider `Cc1c(C(N)=O)cc([N+](=O)[O-])cc1[N+](=O)[O-]`, for which the result was inactive.

`CN(C)CCC(c1ccc(Cl)cc1)c1ccccn1` (stereo not drawn): the result was inactive.

Regarding `CC(C)C1OCCN1CCOC(=O)NCCCCCCNC(=O)OCCN1CCOC1C(C)C` (stereo not drawn), the outcome was inactive.

With `CC[N+](CC)(CC(=O)Nc1c(C)cccc1C)Cc1ccccc1` (tested in a mixture with another compound), the outcome was inactive.

On to `CN(C)c1ccc(C(c2ccccc2)c2ccc(N(C)C)cc2)cc1`, for which the half-maximal activity concentration (AC50) was 9.37 µM (active).

As to `O=[N+]([O-])c1cc(S(=O)(=O)Nc2ccccc2)ccc1Nc1ccccc1`, the concentration at half-maximal activity (AC50) was 13.9 µM (active).

For the compound `CCCCCCCCCCCCCCCCCC[N+](C)(C)C`, the concentration at half-maximal activity (AC50) was 1.27 µM (active).

For the compound `CC[N+](CC)(CC(=O)Nc1c(C)cccc1C)Cc1ccccc1`, the outcome was inactive.

On to `Oc1cccc2ccccc12`, for which the concentration at half-maximal activity (AC50) is 10.5 µM (active).

As for `COc1ccc(C(=O)c2ccccc2O)c(O)c1`, the outcome was inactive and the half-maximal activity concentration (AC50) was 20 µM (active).

With `CN(C)Cc1cc(C(C)(C)C)c(O)c(C(C)(C)C)c1`, the result was inactive.

On to `OC(C(F)(F)F)(C(F)(F)F)C(O)(C(F)(F)F)C(F)(F)F`, for which the AC50 was 29.4 µM (active) and 26.4 µM (active).

Take `Sc1nc2ccccc2s1`: the outcome was inactive.

Turning to `CCCCCCCCCCC1CO1` (stereo not drawn), the AC50 is 28.6 µM (active).

Take `COc1cc(CNC(=O)CCCC/C=C/C(C)C)ccc1O`: the concentration at half-maximal activity (AC50) is 20 µM (active) and 9.23 µM (active).

With `COc1ccccc1Oc1c(NS(=O)(=O)c2ccc(C(C)(C)C)cc2)nc(-c2ncccn2)nc1OCCO`, the outcome was inactive.

In the case of `CCCCCCC(O)CCCCCCCCCCC(=O)OC` (stereo not drawn), the result was inactive.

Take `Cc1cccnc1`: the outcome was inactive.

Consider `O=C(C(=O)c1ccccc1)c1ccccc1`, for which the outcome was inactive.

Turning to `CCCCC(CC)COC(=O)C=Cc1ccc(OC)cc1` (stereo not drawn), the concentration at half-maximal activity (AC50) is 30.4 µM (active) and 22.1 µM (active).

These data come from PubChem BioAssay (EPA / NIEHS).
